Measured values as given in paper doi:10.1101/2023.07.10.548322.

Target: alpha-synuclein (aSyn) WT (human, UniProt P37840 1-140)
Experiment: RNA Bind-n-Seq
Details: ssRNA

Binding signal, 54.6 enrichment score:
AAGGGGCGGAGG, AGGGGGAUGUGG, GGAUGGUUGGUG

Binding signal, 51.8 enrichment score:
GGUGUGGGUGUG

Binding signal, 43.8 enrichment score:
UAGGGGUUGUGG, AGUGGCGGAGGG, CGGGUGGGAUGG, GUGCGGGGGGGC, GGGGAUGGUAGG, CGUGGGAGGGGG, GGGUGUUGGUUG, UGAGUGGGUGGU, UGAUGGGGGUGG, UGGGGGUGGAUG, GGAAUGGGGUGG, GAGGUUGGCGGG, GGGGGGCUGAGG

Binding signal, 65.9 enrichment score:
GGUGGGUUUGGG

Binding signal, 46.4 enrichment score:
UGGGUUUGGGGG, GGGAGCGGGGGA, GGCGGUUGUUGG, UUGGGUGGAGGG, UGGCGGGGUGGA, UAGGUUGGGGGU

Binding signal, 49.1 enrichment score:
GGGGAGUGGAUG, GGUAGGCUGUGG, UUGGGCGGGUAG

Binding signal, 41.1 enrichment score:
GGCAGGCUGUGG, GAGGGGCUGGCG, UGGGGGGAGAAG, GGAGGUGGUGCG, AGGGGAGCUGGG, AUGGGGUGGGCG
